In all, about 69,000 compounds went through this assay and about 8,600 (12%) showed an effect of 50% or more. Many of the other results were omitted from the sample, so strong results are more common in it than they were.

The test has as its system Plasmodium berghei. Kind of test: Screen against P. berghei liver stage (PbLuc), transformed with Luciferase, at 10uM. The test is classed as functional, HepG2. To be noted: tested at 10 uM.
As for `Cc1cnn(CC2CCCN2c2ccc(C#N)cn2)c1` (stereo not given), the INHIBITION is reported as -16%.
Regarding `Cc1cc(C)n(C2CCCN(C(=O)CCOc3ccccc3F)C2)n1` (stereo not given), the INHIBITION was -11.4%.
To `N#Cc1c(N2CCOCC2)nsc1-c1cccnc1` belongs -31.3%.
The value for `Cc1cc(N2CCCC2c2cnccn2)ncn1` (stereo not given) was 11.4%.
The value for `CC(Cn1cncn1)NC(=O)NCC(C)(C)Cc1ccccc1` (stereo not given) was 39.8%.
For `Cc1ccc(NC2CCN(C(=O)CCCn3ccnc3C)CC2)nn1`, the INHIBITION was determined as 8.64%.
With `O=C(COC[C@H]1CC[C@H]2[C@H](CCN2c2ncccn2)O1)N1CCCC1`, the INHIBITION worked out at 1.81%.
For `CCOc1ccc(CCCC(=O)N2CCC(c3nnn[nH]3)CC2)cc1C`, the INHIBITION came to 17.7%.
The value for `CNC(=O)c1cccnc1N1CCN(Cc2ccccc2)C(CCO)C1` (stereo not given) was 3.17%.
Regarding `CS(=O)(=O)c1cncnc1C1CCCN(C(=O)NCc2ccccc2)C1` (stereo not given), the INHIBITION came to -2.665%.
The value for `CC(=O)N1CCC2(CCN(C(=O)c3ccc(Cl)c(C(F)(F)F)c3)CC2)C1` was 51.2%.
The value for `Cc1noc(NC(=O)c2ccc(C#N)cc2)n1` was -0.96%; that for `CN1CCN(c2ccc(NS(=O)(=O)c3ccc(Cl)s3)cc2C(=O)O)CC1` was -12.6%.
With `CC(=O)N1CCN(C2CCc3ccccc32)CC1` (stereo not given), the INHIBITION turned out to be 64.7%.
The value for `CCCc1noc(CN2CCCC2c2noc(C3CC3)n2)n1` (stereo not given) was 40.9%; that for `Cc1sc(CN)nc1-c1ccccc1` was 6.54%.
The value for `CNc1cc(CNC(=O)c2ccccc2OC)nc(-c2ccncc2)n1` was 23.4%.
For `COc1ccc(C2=NOC(C#N)C2)cc1` (stereo not given), the INHIBITION is recorded as 15.9%.
Regarding `CC(C)c1ncc2c(n1)CN(CC(=O)Nc1ccc(Cl)cn1)CC2`, the INHIBITION was found to be 0.914%.
The value for `Cc1cc(CN2C[C@@H]3CC[C@H]2CN(Cc2[nH]cnc2C)C3)on1` was 62.1%; that for `CC(C)N1CCCC2(CCN(Cc3noc(C4CCCC4)n3)C2)C1=O` (stereo not given) was 70.2%.
As to `COCCN1CC(C(=O)Nc2ccc3c(c2)CCC(=O)N3C)CC1=O` (stereo not given), the INHIBITION is given as -22.6%.
Consider `CSCCC1c2nc[nH]c2CCN1Cc1ccccc1C#N` (stereo not given), for which the INHIBITION was determined as 40.9%.
The value for `CO[C@@H]1CCN(Cc2cccs2)[C@@H]2CN(Cc3ccncc3)C[C@@H]21` was 46.4%; that for `Cc1ccc(CN2C[C@H](OCC3CCOCC3)[C@H]3COC[C@H]32)o1` was -59.9%; that for `CCCN1CCN(C(=O)c2ccc(Cl)cn2)[C@H]2CS(=O)(=O)C[C@H]21` was 37.6%.
On to `O=S(=O)(c1ccccc1)N1CCC2(CCCN2CC2CCCC2)C1` (stereo not given), for which the INHIBITION is on record as 71.1%.
To `O=C([C@H]1CCCO1)N1Cc2nccn2CC(COc2cccnc2)C1` (stereo not given in full) belongs -30%; to `Cc1nc2c(c(=O)[nH]1)CCN(C(=O)c1[nH]nc3c1CC(C)CC3)C2` (stereo not given), 15.2%; to `CN(CCO)Cc1cc(Cl)ccc1OCC(O)CN1CCCCCC1` (stereo not given), -26.8%.
The value for `O=C(NCCNc1cnccn1)c1scnc1Cl` was 53.3%; that for `O=C(O)CCc1cc2n(n1)CCN(Cc1cnc(N3CCCC3)nc1)C2` was 7.43%; that for `Cc1cc(N2CCC(Cc3cccnc3)CC2)ncn1` was 39.7%.
The value for `O=C(NCCO)C1(Cc2ccccc2-c2ccncc2)CCOCC1` was -17.7%; that for `Cc1cccc(CN2CCCC3(CCC(=O)N3CCN(C)C)CC2)n1` (stereo not given) was -6.05%.
Consider `CSc1ncc(C(=O)N2CCC(O)(CN3CCOCC3)C(C)(C)C2)cn1` (stereo not given), for which the INHIBITION was 40.6%.
For `CC(NC(=O)c1cccs1)(C(N)=O)c1cccc(C(F)(F)F)c1` (stereo not given), the INHIBITION came to 62%.
The value for `COCCC(=O)NCC1CCC(C(c2ccccn2)N(C)C)CC1` (stereo not given) was 3.48%; that for `O=S(=O)(CCNCc1ccc2c(c1)CCO2)N1CCOCC1` was -3.19%; that for `CCc1ccc(C(=O)N2CCCC(CNS(C)(=O)=O)C2)o1` (stereo not given) was -26.6%.
To `COc1ccc(C(C(=O)O)N2CCCN(C3CCCCC3)CC2)cn1` (stereo not given) belongs 32.7%; to `Cc1cc(C(=O)N2CCCC3(C=Cc4ccccc4O3)CC2)cc(=O)[nH]1` (stereo not given), -155%; to `CC(=O)Nc1c(C)noc1C=Cc1ccc(S(=O)(=O)NC2CC2)cc1`, 47.2%.
To `O=C(c1ccsc1)N1CCCC(c2cc(C(F)(F)F)[nH]n2)C1` (stereo not given) belongs 57.2%; to `CC(C)(C(=O)NCC1CCN(Cc2cccnc2)C1)c1ccccc1` (stereo not given), 6.66%; to `Cc1cccc(N2CC[C@H]3[C@H](CO[C@@H]3CN(C)Cc3ccco3)C2)n1`, 65.3%.
For `O=C(Nc1ccc(N2CCOCC2)nc1)N1CCc2sccc2C1`, the INHIBITION worked out at -17.9%.
Consider `c1cnc(-c2cnc(N3CCSCC3)nc2C2CC2)cn1`, for which the INHIBITION amounted to 64.3%.
Consider `COCCS(=O)(=O)NC(C)c1ccccc1Br` (stereo not given), for which the INHIBITION is on record as 4.34%.
With `COc1ccsc1C(=O)N1CCCN(Cc2cscn2)CC1`, the INHIBITION was -51.5%.
The value for `N#Cc1ccc(CNC(=O)NC2CCN(CC(F)F)CC2)cc1` was 26.1%; that for `COC1CN(C(=O)Nc2ccccc2)CCC(=O)N(C)c2ccccc21` (stereo not given) was 13.1%; that for `COCCNc1nc2c(c(NCc3ccncc3)n1)CCNCC2` was -3.19%.
Turning to `CCn1cc(-c2cc(C(F)(F)F)nc(NC3CCCC3)n2)c(C)n1`, the INHIBITION is 68.7%.
The value for `CCOc1ccc(Cl)c(C(=O)NCCc2ncc[nH]2)n1` was 6.05%.
Regarding `Cc1cccc(-c2noc(CN3CC(n4cc(C)cn4)C3)n2)c1`, the INHIBITION came to 90%.
With `O=C(NC1CC1)C1CCc2nnc(-c3cccc(C(F)(F)F)c3)n21` (stereo not given), the INHIBITION is reported as 17.6%.
With `Cc1oc(-c2ccsc2)nc1CN1CCCC(c2ccnn2C)C1` (stereo not given), the INHIBITION is recorded as 66.3%.
On to `Cc1nc(N2CCCC2)ccc1NCc1ccccn1`, for which the INHIBITION was 42.3%.
To `C[C@H]1C[C@@H]2CCN(Cc3ccccn3)C[C@H]2O1` belongs 15.9%; to `CCn1ncc2c1CCCC2NCc1ccc(OC)c(F)c1` (stereo not given), 21.5%; to `Cc1nn(C)cc1-c1cncn1CCN(C)C1CCCC1`, -25.3%.
The value for `Fc1cnc(N2CCCC3(CCN(Cc4nccs4)C3)C2)nc1` (stereo not given) was 55.5%.
`CSCCC(=O)N[C@H]1CC[C@H](Nc2nccc(-c3ccncc3)n2)C1`: the INHIBITION is 0.923%.
`O=C(NCCc1ccccn1)Nc1cc(C(F)(F)F)c[nH]c1=O`: the INHIBITION worked out at 1.62%.
To `O=S(=O)(c1cccs1)N1Cc2nc(CN3CCCCC3)oc2C1` belongs 19.5%; to `CCOc1cccc(CCNC(=O)Cc2ccccc2O)n1`, 20.1%; to `NC(=O)C1(CCCc2ccccn2)CCCN(c2ncccn2)C1` (stereo not given), -6.3%.
To `c1cc(-c2noc(CN3CCc4c(ncn4C4CC4)C3)n2)cs1` belongs 31.1%; to `CCn1cc(-n2cc3nc(N4CCC(O)CC4)[nH]cc-3c2=O)cn1`, -10.6%; to `CCS(=O)(=O)N1CCc2ccc(NC(=O)Nc3cccc(SC)c3)cc21`, 88.4%.
To `CCO[C@H]1CN(C(=O)c2ccnnc2)[C@@H]2COC[C@H]12` belongs 13.6%; to `COCC1(CNC(=O)Nc2cc(F)ccc2OC)CCCC1`, 51.4%.
For `Fc1ccc(C(CNc2ccncn2)N2CCCC2)cc1` (stereo not given), the INHIBITION is on record as 45%.
The value for `Cc1ccc2c(c1)C(NC1CC1)CC21CCNCC1` (stereo not given) was 42.1%; that for `c1cc(CN2CCc3ncnc(C4CCOC4)c3CC2)ccn1` (stereo not given) was 29.8%.
The value for `C[C@@H](NC(=O)c1ccc(Cl)cc1)c1onc(-c2cccnc2)c1C(=O)O` was -4.82%.
The value for `CCOCCN1CCN(CCCS(C)(=O)=O)CC1C` (stereo not given) was -52.5%; that for `Cc1cc(C(=O)N2CC[C@@H]3CN(c4ncccn4)CCO[C@@H]3C2)c(C)o1` was 33.5%; that for `CN(Cc1ccn[nH]1)Cc1c[nH]nc1-c1ccc(F)cc1` was 77.2%.
For `CNC(=O)CN1C(=O)CN(C(=O)COC)CCC(OC)c2ccccc21` (stereo not given), the INHIBITION was 48.7%.
On to `CNC(=O)NCC(=O)N(C)C(c1ccc(Cl)cc1)c1cccnc1` (stereo not given), for which the INHIBITION was determined as 35.1%.
In the case of `CN(CCC#N)C(=O)Cn1cnc2c(Br)cccc2c1=O`, the INHIBITION was 11.9%.
The value for `CCCc1noc(CN2CCC(NC(=O)c3ccc(C)s3)CC2)n1` was 25%; that for `CN1CCC(NC(=O)CC2CN(Cc3ccccc3)CCO2)CC1` (stereo not given) was 9.41%; that for `Cc1sc2c(C3CCNCC3)nc(Nc3cccc(F)c3)n2c1C` was 54.6%.
The value for `CN(C)CCn1c([C@@H]2CCCO2)cc2cccnc21` was 26.8%; that for `Cc1ccc(NC(=O)N(CCO)Cc2ccsc2)cc1` was -71.5%.
The value for `COc1ccc(CCN2C(=O)O[C@@H]3CN(C4CCSCC4)C[C@@H]32)cc1` was 47.6%.
Take `CC(=O)N(C)CCCc1cc(-c2ccccc2)no1`: the INHIBITION turned out to be 24.75%.
Take `CC(C)c1noc(C(C)N2CCC(c3nc4ccccc4[nH]3)CC2)n1` (stereo not given): the INHIBITION turned out to be 36.5%.
The value for `Cc1nn(C)c2nc(N(C)CCN(C)C)sc12` was 39.1%; that for `Cc1cccc(N2CCC(N3CCCC4(CNC(=O)O4)C3)CC2)c1C` (stereo not given) was 63.4%; that for `COc1ccc2oc(-c3cn(C)nc3C)c(O)c(=O)c2c1` was 8.49%.
To `O=C(CCCN1CCCCC1)NC(C(=O)O)c1cccc(F)c1` (stereo not given) belongs -20%; to `COCC(=O)N1C[C@@H](C)[C@](O)(C(C)C)C1`, 46.4%; to `Cc1cc(N2CCOCC2)ccc1NC(C)c1nc(C(C)(C)C)no1` (stereo not given), 14.9%.
Consider `COc1cccc(NC(=O)Cn2c(=O)nc(N)c3cc(C)sc32)c1`, for which the INHIBITION was -12.5%.
Turning to `Cc1ccc(N2CCC3(CCCN3Cc3ccn(C)n3)CC2)nn1`, the INHIBITION worked out at 53.9%.
To `CN(C)CCNC(=O)c1ccn(-c2ccc3ccccn23)n1` belongs 13.6%.
To `Cc1ccccc1CS(=O)(=O)CC(=O)NCc1ccccc1F` belongs -15.8%; to `CN(C)C(=O)N1CCN(C(=O)c2ccc(Cl)c(Cl)c2)C(C)(C)C1`, 14.1%; to `CN(Cc1cnn(C)c1)C(=O)CN1CCCC(Cn2cncn2)C1` (stereo not given), 7.67%.
As for `CN(C)c1cccc(C(=O)N2CCCC2c2ncc3c(n2)CCNC3)c1` (stereo not given), the INHIBITION is -16.7%.
As to `CCc1cnc(CN(C(C)=O)C2CCN(CCc3ccncc3)C2)o1` (stereo not given), the INHIBITION is recorded as 42.9%.
